# Assay outcomes (PubChem)
# Only a selection was taken, and hits are over-represented in it overall.
# Dicer inh: inhibitors of Dicer pre-microRNA processing, primary screen, biochemical, cat-ELCCA, chemiluminescence; cat-ELCCA pre-miR-21 Dicer processing; stronger effect = higher value; AID 1347074, 2019; z-score at 25 µM; actives 6% (n = 47,000); in the data active = z-score above about 3, passing the limit was not always enough;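 note: plate controls were vehicle for no effect and no enzyme for full effect; higher signal means more uncleaved substrate so more Dicer inhibition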
# Starred values were filed as active, the others as inactive.
SMILES,Dicer inh
CC(C)C[C@H](NC(=O)OCC1c2ccccc2-c2ccccc21)C(=O)O,4.6*
O=C(NNC(=O)Nc1ccc(OC(F)(F)F)cc1)Nc1ccc(OC(F)(F)F)cc1,0.17
COC(=O)C1CCC(C)(C(=O)O)C1(C)C (configuration not stated),0.99
CCc1cc(-c2[nH]ncc2-c2ccc(OC)cc2)c(O)cc1O,0.83
CCc1ccc(C2C(C(=O)OC(C)C)=C(C)NC3=C2C(=O)CCC3)cc1 (configuration not stated),-0.57
Cc1cccc2c1N(C(C)C)C(=O)C2=O,1.6
O=C(/C=C/c1ccccc1)NC(=S)Nc1ccc(S(=O)(=O)Nc2ccc(C(F)(F)F)cc2)cc1,0.12
CCOC(=O)/C(C#N)=C/c1ccccc1Cl,-1.2
Nc1cc(Cl)ccc1C(=O)N1CCSCC1,-0.56
CCOc1ccc(/C(O)=C2\C(=O)C(=O)N(c3nnc(C)s3)C2c2ccc(C(C)C)cc2)cc1 (configuration not stated),1.7
Cc1c(C#N)c(Sc2cccc(C(F)(F)F)c2)nc2ccccc12,-1.1
CCOC(=O)CCc1nc2ccccc2[nH]1,0.58
CN(C)CCCN(Cc1ccc2c(c1)OCO2)C(=O)NC1CCCCC1,4.7*
c1ccc(C2Oc3ccccc3C3CC(c4cccnc4)=NN32)cc1 (configuration not stated),0.1
CC(C)Sc1scc(-c2ccc(Cl)cc2)c1C#N,-1.5
O=C(COc1ccc2ccccc2c1)OCC(=O)c1ccc(Cl)cc1,-0.44
O=C1Nc2ccccc2C1=NCCCN=C1C(=O)Nc2ccccc21,-1.2
c1ccc2sc(NC3=NCN(Cc4ccc5c(c4)OCO5)CN3)nc2c1,2.8
COc1ccc(Nc2nc(-c3c(C)nc4ccccn34)cs2)cc1,3.6*
O=C(NNc1ncccc1C(F)(F)F)c1c(F)cccc1F,0.15
N#Cc1c(NC(=O)COc2ccc(Cl)cc2)sc2c1CCCC2,-0.23
COC(=O)C1=C(C)O/C(=C2/C=CC=CN2)C(C)=C1,3.1*
CC(C)CN(CC(C)C)CC(O)Cn1cnc2c1c(=O)n(C)c(=O)n2C (configuration not stated),-2.1
O=C(Nc1ccc(Cl)cc1)Nc1csc([N+](=O)[O-])c1,-0.84
O=C(c1ccc(Cl)cc1)c1c(O)cc(-c2ccc(Cl)cc2)oc1=O,2.6
SMILES,Dicer inh
CCn1cnc2cc(NCc3ccco3)ccc21,1.6
COc1ccc(C2C3CCc4ccccc4C3=NN2CCOC(=O)C2CC2)cc1 (configuration not stated),4.8*
Cc1c(NS(=O)(=O)c2ccc(-c3ccno3)s2)c(=O)n(-c2ccccc2)n1C,-9.9
COc1ccc(S(=O)(=O)N2CCN(Cc3cc(OC)ccc3OC)CC2)cc1,0.59
O=C(c1nn2c(c1Cl)NC(c1cccs1)CC2C(F)(F)F)N1CCCc2ccccc21 (configuration not stated),2.8
O=[N+]([O-])c1c(Nc2ccc(Cl)cc2)ncnc1Nc1ccc(Cl)cc1,3.5*
COc1cc(S(=O)(=O)Nc2cccnc2)ccc1Br,-0.61
Cc1nn(C(=O)c2ccc(Cl)cc2)c(C)c1Sc1ncccn1,0.15
CC(C)Cn1c(Cc2ccccc2)nc2ccccc21,0.3
O=C(Nc1ccc(Oc2ccc(NC(=O)c3ccccc3Cl)cc2)cc1)c1ccccc1Cl,-0.87
CCOC(=O)/C(N=Nc1ccc(C)cc1C)=C(\C)O,2.3
C#CCOc1nc2c(c(=O)n(C)c(=O)n2C)n1Cc1ccccc1,0.67
O=C(O/N=C1\CCCc2[nH]c3ccccc3c21)c1ccc(Cl)cc1Cl,0.99
O=C1Nc2ccc(S(=O)(=O)Nc3ccc(O)c(-c4c(O)ccc5ccccc45)c3)c3cccc1c23,11
Cc1cc(C)c(S(=O)(=O)Nc2ccc(O)c(Sc3ncn[nH]3)c2)cc1C,7.3*
CCOC(=O)c1nnn(-c2nonc2N)c1-c1cccc2ccccc12,4*
CC1=CS(=O)(=O)c2ccc(Cl)cc21,4.3*
Clc1ccccc1CNc1nc2ccccc2n1CCN1CCOCC1,6.5*
C=CCOC(=O)C1=C(C)NC2=C(C(=O)CC(C)(C)C2)C1c1ccccc1OC(C)C (configuration not stated),4.2
O=S(=O)(Nc1ncccc1OCc1ccc(Cl)c(Cl)c1)c1ccc(Cl)cc1,0.8
Cc1c(S(=O)(=O)c2ccc(Cl)cc2)csc1C(=O)N1CCN(c2ccc(C(F)(F)F)cn2)CC1,-0.37
COC(=O)c1c(NC(=O)c2ccccc2Br)sc2c1CCC2,1.4
CCOC(=O)c1n[nH]n(-c2ccc(Cl)cc2)c1=O,-0.49
COc1ccc(NC(=O)CC2C(=O)NCCN2C(=O)Nc2ccc(OCc3ccccc3)cc2)cc1 (configuration not stated),1.7
Cc1ccc(-n2c(-c3nn(-c4ccccc4)nc3C)n[nH]c2=S)cc1C,-0.52
SMILES,Dicer inh
O=C1/C(=C/c2ccc(Cl)cc2)COc2ccc(F)cc21,-0.51
CC(C)(C)NC1CC(=O)N(c2ccc(Cl)cc2)C1=O (configuration not stated),-1.1
COc1ccc(-c2nc3n(n2)C(c2ccc(F)cc2)C2=C(CC(C)(C)CC2=O)N3)cc1 (configuration not stated),0.1
Cc1ccc(N2C(=O)c3oc4ccccc4c(=O)c3C2c2ccccc2)nc1 (configuration not stated),0.17
Cc1ccc(CN2C(=O)C(O)(CC(=O)c3ccc(C)o3)c3cc(Cl)ccc32)cc1 (configuration not stated),3.7*
COC(=O)c1ccc(Cn2nc(C)c([N+](=O)[O-])c2C)o1,1.1
CCc1ccnc(NS(=O)(=O)c2ccccc2)c1,3.8*
Cc1cc(C)n2ncc(C(=O)Nc3ccc(F)cc3F)c2n1,-0.92
CSc1nc(N)nc(N2CCCC2)n1,-1.8
CSC(=NS(=O)(=O)c1ccc(Cl)c(Cl)c1)SC,-0.08
CC(C)(C)c1nc2sc3c(c2c(=O)[nH]1)CCCC3,5.3*
Clc1ccc(-c2csc(Nc3ccccc3)n2)cc1,0.33
O=C1c2cc(S(=O)(=O)N3CCCCCC3)cc([N+](=O)[O-])c2-c2c1cc(S(=O)(=O)N1CCCCCC1)cc2[N+](=O)[O-],-0.52
CC(=O)c1cnc2cc(C3CC3)nn2c1C,0.75
Clc1ccc(CN2CCCNCC2)c(Cl)c1,-1.1
CCOc1ccc(C2C3=C(CC(C)(C)CC3=O)OC3=C2C(=O)CC(C)(C)C3)cc1,0.37
CCNC(=O)c1cccc2c1-c1ccccc1C2=O,-1.5
CCCC1=NN(C(=O)c2ccc(Cl)cc2)C(=O)C1Cc1c(F)cccc1Cl (configuration not stated),7.9
O=C1C=C(NCc2ccncc2)CC(c2ccccc2)C1 (configuration not stated),1.8
CN(C(=O)c1cn(C)c(=O)cc1C(F)(F)F)c1ccc(Cl)cc1,-0.58
Cc1ccc(N2C(=O)C3C4C=CC(CO)(O4)C3C2=O)cc1Br (configuration not stated),-0.21
COC(=O)c1c(C)n(S(C)(=O)=O)c2ccc(N(C(=O)c3cccs3)S(C)(=O)=O)cc12,-0.82
CC1=CC(C)(C)N(C(=O)CSc2nncn2C)c2ccccc21,0.89
COc1ccc(CN2CCN(Cc3ccc(Br)cc3)CC2)c(OC)c1,0.24
